# Values without a mark were called inactive. Some of the results follow. Active and inactive are the calls of the source. Cut-off read from the data, not from the text of the source, unless noted: active = inhibition above about 22%; inactive = the rest.
# What was measured:
# [1] = biological target: Lytic switch protein BZLF1 (Epstein-Barr virus (strain B95-8)) (UniProt P03206); experiment: EBV Zta binding to ZRE DNA, inhibitors, confirmation, biochemical, fluorescence polarization, triplicate (AID 2361;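 active = mean inhibition across triplicate runs above the hit threshold derived for the original primary screen, cut at about 33% in these data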;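 note: 0% = Zta with DMSO and 100% = wells lacking Zta protein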); conditions: at 11.1 µM, stronger effect = higher value
# [2] = test system: Epstein-Barr virus nuclear antigen 1 (EBNA-1), Human herpesvirus 4; experiment: EBNA-1 DNA-binding inhibition, counter-screen for ZTA inhibitor project, biochemical, fluorescence polarization (AID 2362; call rule not given here); conditions: at 14.8 µM, stronger effect = higher value
# [3] = biological target: Oxytocin receptor (Homo sapiens) (UniProt P30559); experiment: human OXTR agonists, confirmation, fluorescence, CHO-OTR cells, triplicate (AID 434963;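 active = mean activation above about 20% derived from the earlier single-dose screen, limit read from the data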;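 note: peak over minimum fluorescence ratio per well during a 100 second FLIPR read; 0% = DMSO alone and 100% = oxytocin high control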); conditions: Fluo-8 calcium fluorescence, agonist, at 3 µM, stronger effect = higher value
# [4] = biological target: Vasopressin V1a receptor (Homo sapiens) (UniProt P37288); experiment: V1a receptor agonists, calcium signal, counter-screen for OXTR agonist project, triplicate, fluorescence, CHO-V1R cells (AID 434991;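 active = mean activation over triplicate exceeds the hit threshold set in the earlier primary screen, cut at about 20% in these data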;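 note: peak over basal fluorescence ratio within a 100 second read; 0% = DMSO alone and 100% = 3 nM vasopressin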); conditions: Fluo-8 calcium fluorescence, at 3 µM, stronger effect = higher value
# [5] = biological target: Photoreceptor-specific nuclear receptor (Homo sapiens) (UniProt Q9Y5X4); experiment: NR2E3 agonists, confirmation, biochemical, TR-FRET (AID 2379; in the data active = activation above about 20%); conditions: cell-free NR2E3 corepressor release, 5 h, at 3.98 µM, stronger effect = higher value
# [6] = biological target: Peroxisome proliferator-activated receptor gamma (Homo sapiens) + Nuclear receptor corepressor 2 (Homo sapiens) (UniProt P37231+Q9Y618); experiment: agonists of PPARg-NCOR2 corepressor interaction, counter-screen for NR2E3 agonist project, biochemical, TR-FRET (AID 504787; in the data active = inhibition above about 20%;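 note: 0% = DMSO vehicle and 100% = wells without protein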); conditions: TR-FRET PPARg-NCOR2 coregulator interaction, at 3.98 µM, stronger effect = higher value
# [7] = biological target: Insulin-degrading enzyme (Homo sapiens) (UniProt P14735); experiment: human IDE inhibitors in live cells, confirmation, fluorescence polarization, HEK cells, FAbetaB substrate (AID 435028;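 active = mean inhibition across triplicate wells above the cutoff set by the earlier primary insulin-degrading enzyme screen, cut at about 16% in these data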;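 note: 0% = DMSO wells and 100% = 60 µM reference IDE inhibitor Ii1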); conditions: FAbetaB cleavage, at 5.59 µM, stronger effect = higher value
# [8] = cytotoxicity in HEK cells, cytotoxicity control for IDE inhibitor project, cell-based, luminescence (AID 449730); conditions: HEK293 cytotoxicity, ATP luminescence; at 5.59 µM; stronger effect = higher value;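 note: 0% = vehicle wells and 100% = reference cytotoxic drug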
# [9] = biological target: Photoreceptor-specific nuclear receptor (Homo sapiens) (UniProt Q9Y5X4); experiment: NR2E3 agonist confirmation in cells, cell-based, luminescence, CHO-S two-hybrid (AID 624378;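 active = average inhibition above a cutoff equal to the mean inhibition of all tested compounds plus one SD, cut at about 70% in these data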;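 note: 0% = DMSO in NR2E3 cells and 100% = DMSO in cells lacking NR2E3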); conditions: CHO-S mammalian two-hybrid NR2E3-NCOR, luciferase luminescence; at 3.98 µM; stronger effect = higher value
# [10] = GAL4-VP16 reporter modulators, confirmation, counter-screen for NR2E3 agonist project, cell-based, luminescence, CHO-S, high throughput (AID 624379;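 active = mean inhibition above a cutoff equal to the average over all tested compounds plus one standard deviation, cut at about 70% in these data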;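 note: luciferase from a UAS reporter driven by GAL4-VP16 transactivation; 0% = DMSO with VP16-transfected cells and 100% = DMSO with cells lacking VP16; higher means less reporter light so more repression of VP16 activity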); conditions: CHO-S GAL4-VP16 luciferase reporter, at 3.98 µM, stronger effect = higher value
# [11] = test system: transactivating tegument protein VP16 (Human herpesvirus 1); experiment: VP16 transactivation reporter inhibitors, counter-screen for SRC2 inhibitor project, cell-based, luminescence, single concentration (AID 652007; in the data active = inhibition above about 36%); conditions: cell-based VP16 transactivation luciferase reporter, at 8.9 µM, stronger effect = higher value
# [12] = biological target: Nuclear receptor coactivator 2 (Homo sapiens) (UniProt Q15596); experiment: SRC2 coactivator transcriptional activity inhibitors, confirmation, cell-based, luminescence, HEK293, triplicate (AID 652008;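 active = mean inhibition above 46.5%, the solvent-only control mean plus 3 SD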;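 note: 0% = DMSO-treated cells and 100% = Gossypol at 36 µM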); conditions: HEK293 GAL4-SRC2 luciferase reporter, at 8.9 µM, stronger effect = higher value
# [13] = biological target: (Lyso)-N-acylphosphatidylethanolamine lipase (Mus musculus) (UniProt Q8VD66); experiment: ABHD4 inhibitors, retest, confirmation, biochemical, fluorescence polarization, mouse (AID 720658;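 active = mean inhibition across replicates above the hit cutoff set in the primary screen, cut at about 30% in these data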;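 note: 0% = wild-type ABHD4 with DMSO and 100% = catalytically dead S159A mutant with DMSO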); conditions: purified mABHD4, FP-Rh probe fluorescence polarization; at 8.92 µM; stronger effect = higher value
# [14] = biological target: Nuclear receptor coactivator 1 (Homo sapiens) (UniProt Q15788); experiment: SRC1 coactivator transcriptional activity inhibitors, confirmation, cell-based, luminescence, quadruplicate (AID 588820;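 active = mean inhibition above 46.68%, the untreated control wells mean plus 3 SD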;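 note: 0% = DMSO wells and 100% = gossypol 36 µM treated wells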); conditions: HEK293 GAL4-SRC1 luciferase reporter, at 3.6 µM, stronger effect = higher value
# [15] = VP16 transactivation inhibitors, counter-screen for SRC1 inhibitor project, cell-based, luminescence, high throughput (AID 588824; in the data active = inhibition above about 25%); conditions: cell-based VP16 transactivation luciferase luminescence; at 3.6 µM; stronger effect = higher value
# Sequence of Photoreceptor-specific nuclear receptor (Homo sapiens) (Q9Y5X4 whole entry, looked up, the tested form may be a part): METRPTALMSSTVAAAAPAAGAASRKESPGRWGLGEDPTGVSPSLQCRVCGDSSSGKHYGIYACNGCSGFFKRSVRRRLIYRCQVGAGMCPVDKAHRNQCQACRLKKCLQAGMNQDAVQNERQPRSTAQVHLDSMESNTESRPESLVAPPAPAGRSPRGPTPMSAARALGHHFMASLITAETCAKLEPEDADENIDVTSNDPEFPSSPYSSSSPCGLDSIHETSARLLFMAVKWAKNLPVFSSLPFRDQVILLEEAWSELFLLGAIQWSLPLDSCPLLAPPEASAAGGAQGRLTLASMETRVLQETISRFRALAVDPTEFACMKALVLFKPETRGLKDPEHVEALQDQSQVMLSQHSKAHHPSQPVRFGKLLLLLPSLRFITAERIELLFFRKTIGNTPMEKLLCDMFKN
# Sequence of Oxytocin receptor (Homo sapiens) (P30559 whole entry, looked up): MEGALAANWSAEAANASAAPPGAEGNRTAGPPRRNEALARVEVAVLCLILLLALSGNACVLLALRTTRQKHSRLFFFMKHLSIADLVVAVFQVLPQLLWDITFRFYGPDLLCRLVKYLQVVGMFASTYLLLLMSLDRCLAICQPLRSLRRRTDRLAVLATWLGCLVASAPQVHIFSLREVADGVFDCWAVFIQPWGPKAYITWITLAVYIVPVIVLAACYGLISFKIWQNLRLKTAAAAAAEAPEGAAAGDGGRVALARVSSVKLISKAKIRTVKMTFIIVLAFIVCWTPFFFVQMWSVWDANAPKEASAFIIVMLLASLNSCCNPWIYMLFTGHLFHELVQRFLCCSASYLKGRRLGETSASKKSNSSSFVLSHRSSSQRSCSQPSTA
# Sequence of Vasopressin V1a receptor (Homo sapiens) (P37288 whole entry, looked up): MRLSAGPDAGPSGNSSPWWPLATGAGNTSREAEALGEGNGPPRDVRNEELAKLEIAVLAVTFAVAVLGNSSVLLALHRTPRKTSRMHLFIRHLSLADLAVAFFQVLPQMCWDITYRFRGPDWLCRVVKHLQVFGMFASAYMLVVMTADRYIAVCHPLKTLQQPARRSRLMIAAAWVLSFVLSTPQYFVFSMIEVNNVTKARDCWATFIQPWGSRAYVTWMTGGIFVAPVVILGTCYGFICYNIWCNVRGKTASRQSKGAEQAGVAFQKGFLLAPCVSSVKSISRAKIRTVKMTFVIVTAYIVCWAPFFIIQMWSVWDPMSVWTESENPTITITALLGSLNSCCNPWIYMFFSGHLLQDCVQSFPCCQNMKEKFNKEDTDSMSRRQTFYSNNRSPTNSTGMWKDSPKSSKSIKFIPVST
# Sequence of Insulin-degrading enzyme (Homo sapiens) (P14735 whole entry, looked up): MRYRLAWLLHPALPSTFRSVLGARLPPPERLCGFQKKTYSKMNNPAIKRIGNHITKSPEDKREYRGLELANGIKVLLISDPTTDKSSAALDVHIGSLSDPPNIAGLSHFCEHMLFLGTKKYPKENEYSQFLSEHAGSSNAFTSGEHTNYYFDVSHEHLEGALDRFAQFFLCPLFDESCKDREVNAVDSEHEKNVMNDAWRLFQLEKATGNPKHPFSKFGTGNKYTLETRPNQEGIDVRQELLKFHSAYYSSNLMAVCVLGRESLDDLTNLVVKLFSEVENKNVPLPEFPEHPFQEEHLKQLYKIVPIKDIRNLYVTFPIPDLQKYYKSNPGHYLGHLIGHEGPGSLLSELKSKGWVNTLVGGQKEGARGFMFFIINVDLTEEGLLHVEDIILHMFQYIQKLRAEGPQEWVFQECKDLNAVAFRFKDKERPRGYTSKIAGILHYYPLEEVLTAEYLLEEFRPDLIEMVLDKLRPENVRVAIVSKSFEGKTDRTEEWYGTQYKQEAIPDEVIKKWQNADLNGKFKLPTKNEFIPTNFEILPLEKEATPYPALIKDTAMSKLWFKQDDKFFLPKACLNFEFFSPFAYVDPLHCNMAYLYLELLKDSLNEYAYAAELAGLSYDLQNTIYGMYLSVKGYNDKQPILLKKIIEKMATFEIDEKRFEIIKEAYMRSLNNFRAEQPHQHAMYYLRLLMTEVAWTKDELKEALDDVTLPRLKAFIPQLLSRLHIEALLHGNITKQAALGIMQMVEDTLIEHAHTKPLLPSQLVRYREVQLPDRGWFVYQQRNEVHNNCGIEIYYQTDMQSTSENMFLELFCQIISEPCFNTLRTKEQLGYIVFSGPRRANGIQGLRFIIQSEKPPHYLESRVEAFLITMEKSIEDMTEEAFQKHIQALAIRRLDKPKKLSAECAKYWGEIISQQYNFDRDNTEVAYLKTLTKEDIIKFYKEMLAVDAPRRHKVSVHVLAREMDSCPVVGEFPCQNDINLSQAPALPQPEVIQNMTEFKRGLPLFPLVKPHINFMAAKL
# Sequence of Lytic switch protein BZLF1 (Epstein-Barr virus (strain B95-8)) (P03206 whole entry, looked up): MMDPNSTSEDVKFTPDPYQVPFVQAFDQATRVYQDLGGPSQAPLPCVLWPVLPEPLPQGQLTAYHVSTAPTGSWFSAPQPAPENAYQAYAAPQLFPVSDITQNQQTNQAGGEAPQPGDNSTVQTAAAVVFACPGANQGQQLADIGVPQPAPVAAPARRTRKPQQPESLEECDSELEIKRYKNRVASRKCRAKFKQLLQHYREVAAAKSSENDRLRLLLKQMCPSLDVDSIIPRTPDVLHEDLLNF
# Sequence of (Lyso)-N-acylphosphatidylethanolamine lipase (Mus musculus) (Q8VD66 whole entry, looked up): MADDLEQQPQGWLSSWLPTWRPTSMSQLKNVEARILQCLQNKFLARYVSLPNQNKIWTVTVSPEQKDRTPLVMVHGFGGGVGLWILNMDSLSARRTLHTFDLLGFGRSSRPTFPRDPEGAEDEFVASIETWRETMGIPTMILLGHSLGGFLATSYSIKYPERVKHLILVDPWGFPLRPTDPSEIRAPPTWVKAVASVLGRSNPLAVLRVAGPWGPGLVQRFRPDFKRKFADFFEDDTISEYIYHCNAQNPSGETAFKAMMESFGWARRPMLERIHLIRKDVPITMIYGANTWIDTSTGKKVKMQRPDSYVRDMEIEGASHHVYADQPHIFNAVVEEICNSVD
# Sequence of Nuclear receptor coactivator 2 (Homo sapiens) (Q15596 whole entry, looked up, the tested form may be a part): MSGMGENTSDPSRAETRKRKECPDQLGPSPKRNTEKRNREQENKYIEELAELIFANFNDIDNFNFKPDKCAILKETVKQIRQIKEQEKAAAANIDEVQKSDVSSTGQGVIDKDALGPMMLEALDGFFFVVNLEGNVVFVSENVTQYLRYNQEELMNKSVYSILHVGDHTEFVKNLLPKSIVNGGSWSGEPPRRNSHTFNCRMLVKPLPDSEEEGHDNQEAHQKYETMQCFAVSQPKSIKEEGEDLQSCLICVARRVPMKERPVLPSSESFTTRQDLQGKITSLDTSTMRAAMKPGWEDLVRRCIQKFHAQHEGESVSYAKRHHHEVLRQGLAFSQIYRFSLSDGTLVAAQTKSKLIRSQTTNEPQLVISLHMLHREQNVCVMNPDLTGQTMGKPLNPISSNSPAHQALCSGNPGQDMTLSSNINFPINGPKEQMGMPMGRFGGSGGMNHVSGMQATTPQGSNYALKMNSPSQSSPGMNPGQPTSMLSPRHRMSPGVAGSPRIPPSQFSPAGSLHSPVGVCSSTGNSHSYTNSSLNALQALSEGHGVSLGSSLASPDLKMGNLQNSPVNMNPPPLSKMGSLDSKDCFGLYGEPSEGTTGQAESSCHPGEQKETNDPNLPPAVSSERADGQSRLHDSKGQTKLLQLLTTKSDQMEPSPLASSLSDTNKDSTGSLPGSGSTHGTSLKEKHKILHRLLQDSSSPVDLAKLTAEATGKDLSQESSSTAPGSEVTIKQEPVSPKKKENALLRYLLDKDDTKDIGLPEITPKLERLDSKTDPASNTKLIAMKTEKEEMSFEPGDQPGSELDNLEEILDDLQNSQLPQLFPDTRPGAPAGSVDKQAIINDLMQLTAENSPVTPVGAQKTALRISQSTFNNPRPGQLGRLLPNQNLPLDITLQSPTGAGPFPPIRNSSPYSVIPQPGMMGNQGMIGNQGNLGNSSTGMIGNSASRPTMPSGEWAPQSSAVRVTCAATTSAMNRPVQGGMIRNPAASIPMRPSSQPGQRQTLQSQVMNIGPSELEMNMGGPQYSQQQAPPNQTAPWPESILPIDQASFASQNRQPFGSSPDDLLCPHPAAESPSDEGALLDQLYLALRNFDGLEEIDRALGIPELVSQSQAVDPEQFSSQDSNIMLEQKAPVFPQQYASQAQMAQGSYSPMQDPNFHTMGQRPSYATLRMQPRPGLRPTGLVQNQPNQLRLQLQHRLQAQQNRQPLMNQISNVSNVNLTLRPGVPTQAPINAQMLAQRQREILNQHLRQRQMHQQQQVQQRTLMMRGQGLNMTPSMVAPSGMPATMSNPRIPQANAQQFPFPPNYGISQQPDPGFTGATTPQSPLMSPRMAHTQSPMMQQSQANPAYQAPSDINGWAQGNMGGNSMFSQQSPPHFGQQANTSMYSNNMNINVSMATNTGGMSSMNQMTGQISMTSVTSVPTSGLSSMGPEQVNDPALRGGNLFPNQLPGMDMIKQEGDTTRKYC
smiles,measurement,setting,value
CCN1CCN(CCNC(=O)c2ccc(/C=C3/Sc4ccccc4N(Cc4cccc(C)c4)C3=O)cc2)CC1,inhibition,[1],49.5% (active)
same,inhibition,[2],1.16%
CN(C)CCCN(C(=O)c1ccc(S(=O)(=O)N2CCCCCC2)cc1)c1nc2ccc(Br)cc2s1,activation,[3],6.69%
same,activation,[4],11.3%
COc1cccc(-n2c(=S)[nH]c3c(oc4ccccc43)c2=O)c1,activation (reported as inhibition),[5],14.3%
same,inhibition,[6],8.55%
COc1cc(C(CCN2CCN(c3ccccc3)CC2)c2c(OC)cc(OC)c3ccc(=O)oc23)cc(OC)c1OC (stereo not drawn),activation,[3],-0.33%
same,activation,[4],0.28%
CC1=CC2=NC(=O)/C(=C/c3coc4ccccc4c3=O)C(=N)N2O1,activation,[3],40% (active)
same,activation,[4],36.5% (active)
N#Cc1ccccc1Sc1ccccc1C(=O)OCC(=O)NC1CCCCC1,activation (reported as inhibition),[5],10.1%
same,inhibition,[6],21.8% (active)
CC1(C)CC[C@@]2(C(=O)O)C(C1)C1=CCC3[C@@]4(C)CC[C@H](O)C(C)(C)C4CC[C@@]3(C)[C@]1(C)C[C@H]2O (stereo partly drawn),activation,[3],67.3% (active)
same,activation,[4],1.34%
Cn1cnc2c1c(=O)n(Cc1ccccc1C#N)c(=O)n2C,inhibition,[1],-1.92%
same,inhibition,[2],-2.72%
CCOC(=O)c1ccc(NC(=S)N2CCN(c3ccccn3)CC2)cc1,activation (reported as inhibition),[5],-3.59%
same,inhibition,[6],-8.54%
COc1ccc(NS(=O)(=O)c2ccc(NC(=S)NC(=O)CC(C)C)cc2)cc1,activation,[3],12.6%
same,activation,[4],12.8%
C=CCOc1cccc(C2C(C(=O)c3ccc(C)o3)=C(O)C(=O)N2CCCn2ccnc2)c1 (stereo not drawn),activation (reported as inhibition),[5],9.01%
same,inhibition,[6],7.51%
CCC(=O)Nc1ccc(Nc2nc(Cl)nc(Nc3ccc(NC(=O)CC)cc3)n2)cc1,inhibition,[1],-2.63%
same,inhibition,[2],5.66%
O=C(Nc1ccc(Sc2ccc(Br)cc2)cc1)c1ccco1,inhibition,[7],14.3%
same,inhibition,[8],20.9%
CN(C)S(=O)(=O)c1ccc(Oc2ccc(S(=O)(=O)N(C)C)cc2)cc1,activation,[3],11.7%
same,activation,[4],11.1%
same,inhibition,[9],71.8% (active)
same,inhibition,[10],31.9%
Cc1ccc2c(c1)c1ncnc(N3CCc4ccccc4C3)c1n2C,inhibition,[7],14%
same,inhibition,[8],7.19%
O=C(Nc1ccc(Cl)c(Cl)c1)N1CC=C(c2ccccc2)CC1,inhibition,[7],4.7%
same,inhibition,[8],8.42%
O=C(/C=C/c1ccc(OCc2c(F)cccc2Cl)cc1)N1CCOCC1,inhibition,[7],12.4%
same,inhibition,[8],67.9% (active)
O=C(Oc1c(-c2ccco2)oc2ccccc2c1=O)c1cccnc1,inhibition,[7],93% (active)
same,inhibition,[8],8.69%
CCCC(=O)Nc1c(O)c2ccccc2[nH]c1=O,inhibition,[7],2.78%
same,inhibition,[8],9.27%
CCc1ccc(-c2nn(-c3ccccc3)cc2CSC(=N)N)cc1,activation,[3],11%
same,activation,[4],7.29%
same,inhibition,[11],-13.8%
same,inhibition,[12],-7.64%
same,inhibition,[13],43.6% (active)
Cc1cccc(N2CCN(C(=O)c3cccc(N4C(=O)C5C6C=CC(C6)C5C4=O)c3)CC2)c1C (stereo not drawn),inhibition,[7],31.1% (active)
same,inhibition,[8],17.6%
O=C(N/N=C/c1ccc(OC(=O)c2ccccc2Cl)cc1)c1ccc(O)cc1,inhibition,[7],4.51%
same,inhibition,[8],6.4%
COc1cc(/C=C(\C#N)c2nc3ccccc3[nH]2)ccc1O,inhibition,[7],134% (active)
same,inhibition,[8],21.9%
C=CCC1=C/C(=C\c2c(N)n3nc(CC(=O)N4CCOCC4)sc3nc2=O)C=C(OC)C1=O,inhibition,[7],25.9% (active)
same,inhibition,[8],12.5%
CC1(C)Cc2cccc(OCC(=O)N3CCN(c4ccc([N+](=O)[O-])cc4)CC3)c2O1,inhibition,[7],4.72%
same,inhibition,[8],19.7%
CCC(=C/c1sc2ccc3ccccc3c2[n+]1C)/C=C1\Sc2ccc3ccccc3c2N1C,inhibition,[7],13.4%
same,inhibition,[8],110% (active)
COc1ccc(N2CCN(C(=O)/C(C#N)=C/c3ccccc3)CC2)cc1,inhibition,[7],8.71%
same,inhibition,[8],5.82%
CC(=O)c1cc(NC(=O)c2ccccc2)c(=O)oc1/C=C/N(C)C,inhibition,[7],31% (active)
same,inhibition,[8],5.05%
O=C(C1=C[C@H](c2coc3ccccc3c2=O)C[C@H](OCc2ccc(CO)cc2)O1)N1CCN(Cc2ccccc2)CC1,inhibition,[7],2.63%
same,inhibition,[8],17.5%
Cc1cc(S(=O)(=O)c2cc3ccc(O)c(C)c3oc2=O)ccc1F,activation,[3],16%
same,activation,[4],13.1%
same,inhibition,[14],-24%
same,inhibition,[15],-0.08%
CC(C(=O)c1ccc(-c2ccccc2)cc1)[n+]1cccc(Br)c1 (stereo not drawn),inhibition,[7],16.4% (active)
same,inhibition,[8],14.3%
CCN1/C(=C/c2ccc3ccc(C)cc3[n+]2CC)Sc2ccccc21,inhibition,[7],55.5% (active)
same,inhibition,[8],107% (active)
CCCCc1cc(=O)oc2c(C)c(OCC(=O)N3CCC(C(N)=O)CC3)ccc12,inhibition,[7],8.74%
same,inhibition,[8],11.7%

# Source: PubChem BioAssay
